In the supplement of paper PMC11732987, “Enantioselective OTUD7B fragment discovery through chemoproteomics screening and high-throughput optimisation” (Communications Chemistry, 2025):

What was measured:
Assay in all cases: log2 ratio of Biotin-Ahx-Ub-VS probe labelling (fragment/DMSO); higher = less target engagement (more negative = stronger competition), active = hit call of the paper (q ≤ 0.05, log2 ratio ≤ -1)
Conditions in all cases: compound concentration: 200 uM; treatment time: 3 h
USP42 = target: T1, USP42 (UniProt Q9H9J4)
T1 sequence (whole entry): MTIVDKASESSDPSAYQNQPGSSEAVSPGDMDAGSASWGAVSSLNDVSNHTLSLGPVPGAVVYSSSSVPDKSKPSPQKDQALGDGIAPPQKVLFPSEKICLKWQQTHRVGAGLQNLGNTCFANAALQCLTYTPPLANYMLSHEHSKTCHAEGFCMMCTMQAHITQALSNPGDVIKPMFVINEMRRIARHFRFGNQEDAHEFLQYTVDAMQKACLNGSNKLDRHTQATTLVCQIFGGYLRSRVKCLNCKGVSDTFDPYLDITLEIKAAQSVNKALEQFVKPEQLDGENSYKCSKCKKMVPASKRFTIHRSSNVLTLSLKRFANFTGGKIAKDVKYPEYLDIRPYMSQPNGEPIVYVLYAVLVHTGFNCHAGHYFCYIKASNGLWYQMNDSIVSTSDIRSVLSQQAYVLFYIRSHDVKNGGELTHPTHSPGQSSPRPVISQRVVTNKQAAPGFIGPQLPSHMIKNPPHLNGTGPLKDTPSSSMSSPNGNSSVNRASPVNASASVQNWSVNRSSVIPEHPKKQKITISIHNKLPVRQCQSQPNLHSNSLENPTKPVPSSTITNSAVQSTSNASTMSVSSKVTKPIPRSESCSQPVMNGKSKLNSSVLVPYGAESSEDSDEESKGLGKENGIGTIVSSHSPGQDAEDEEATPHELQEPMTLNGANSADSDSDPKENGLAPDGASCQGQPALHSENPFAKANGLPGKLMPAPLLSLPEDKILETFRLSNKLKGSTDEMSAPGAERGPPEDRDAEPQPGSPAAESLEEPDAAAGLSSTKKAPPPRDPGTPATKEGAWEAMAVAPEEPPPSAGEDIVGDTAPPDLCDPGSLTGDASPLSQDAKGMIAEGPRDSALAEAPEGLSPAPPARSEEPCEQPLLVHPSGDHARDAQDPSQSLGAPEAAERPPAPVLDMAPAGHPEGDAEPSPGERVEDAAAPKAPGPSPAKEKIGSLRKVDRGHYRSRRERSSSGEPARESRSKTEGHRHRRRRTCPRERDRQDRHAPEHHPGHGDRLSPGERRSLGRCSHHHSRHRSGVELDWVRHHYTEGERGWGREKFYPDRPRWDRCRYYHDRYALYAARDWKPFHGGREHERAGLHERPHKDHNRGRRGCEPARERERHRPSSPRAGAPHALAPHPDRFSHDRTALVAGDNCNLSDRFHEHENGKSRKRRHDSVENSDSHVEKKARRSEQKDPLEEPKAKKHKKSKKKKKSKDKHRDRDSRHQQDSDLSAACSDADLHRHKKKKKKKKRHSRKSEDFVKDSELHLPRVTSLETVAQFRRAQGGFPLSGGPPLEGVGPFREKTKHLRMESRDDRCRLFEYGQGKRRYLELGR
How it was run: (§1)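 Triplicate samples of HEK293T lysate, 495 µg each, received fragment at 200 µM or vehicle for 3 h, followed by Biotin-Ahx-Ub-VS (0.5 µM final) for 1 h. After NeutrAvidin enrichment of labelled DUBs and LysC/trypsin digestion, peptides were run by diaPASEF LC-MS/MS. The values are average log2 fragment/vehicle ratios from global-median-normalised Spectronaut label-free quantities, tested by unpaired t-test on proteins having ≥2 unique peptides.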

USP46 = USP46 (UniProt P62068)
How it was run: as §1

USP47 = target: T2, USP47 (UniProt Q96K76)
T2 sequence (whole entry): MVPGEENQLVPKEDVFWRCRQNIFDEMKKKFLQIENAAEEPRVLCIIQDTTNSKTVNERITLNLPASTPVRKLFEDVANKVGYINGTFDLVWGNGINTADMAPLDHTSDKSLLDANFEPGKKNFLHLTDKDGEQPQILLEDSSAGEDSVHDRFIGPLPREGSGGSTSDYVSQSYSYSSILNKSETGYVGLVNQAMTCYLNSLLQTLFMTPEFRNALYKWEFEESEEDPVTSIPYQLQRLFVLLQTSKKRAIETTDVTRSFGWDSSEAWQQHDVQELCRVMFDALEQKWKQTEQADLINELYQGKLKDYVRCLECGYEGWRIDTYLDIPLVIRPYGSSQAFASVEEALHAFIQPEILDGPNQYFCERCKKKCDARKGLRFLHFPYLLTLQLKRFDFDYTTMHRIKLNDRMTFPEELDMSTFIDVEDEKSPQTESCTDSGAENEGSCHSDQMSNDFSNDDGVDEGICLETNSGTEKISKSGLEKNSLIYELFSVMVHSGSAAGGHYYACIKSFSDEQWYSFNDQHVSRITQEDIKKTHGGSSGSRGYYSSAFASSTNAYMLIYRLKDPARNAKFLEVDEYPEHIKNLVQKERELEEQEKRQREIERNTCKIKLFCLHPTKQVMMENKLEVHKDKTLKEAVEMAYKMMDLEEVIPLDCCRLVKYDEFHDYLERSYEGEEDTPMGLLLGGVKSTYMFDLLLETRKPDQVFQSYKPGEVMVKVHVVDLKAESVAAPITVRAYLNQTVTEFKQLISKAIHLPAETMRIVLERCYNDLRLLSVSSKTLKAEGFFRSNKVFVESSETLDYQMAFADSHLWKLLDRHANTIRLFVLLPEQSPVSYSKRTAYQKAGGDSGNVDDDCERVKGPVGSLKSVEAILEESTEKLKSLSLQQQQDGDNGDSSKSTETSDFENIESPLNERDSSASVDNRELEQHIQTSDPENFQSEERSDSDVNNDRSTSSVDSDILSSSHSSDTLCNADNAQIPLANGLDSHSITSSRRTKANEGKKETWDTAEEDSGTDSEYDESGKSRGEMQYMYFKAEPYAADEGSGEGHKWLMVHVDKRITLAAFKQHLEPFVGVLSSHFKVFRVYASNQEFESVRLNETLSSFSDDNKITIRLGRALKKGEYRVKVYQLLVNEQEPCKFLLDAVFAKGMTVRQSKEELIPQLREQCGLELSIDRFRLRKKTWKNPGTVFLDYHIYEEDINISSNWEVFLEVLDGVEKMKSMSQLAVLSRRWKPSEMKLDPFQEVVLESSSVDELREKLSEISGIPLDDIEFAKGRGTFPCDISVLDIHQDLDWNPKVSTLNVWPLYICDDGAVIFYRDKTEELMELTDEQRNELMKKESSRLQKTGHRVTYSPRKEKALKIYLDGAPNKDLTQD
How it was run: as §1

USP48 = target: T3, USP48 (UniProt Q86UV5)
T3 sequence (whole entry): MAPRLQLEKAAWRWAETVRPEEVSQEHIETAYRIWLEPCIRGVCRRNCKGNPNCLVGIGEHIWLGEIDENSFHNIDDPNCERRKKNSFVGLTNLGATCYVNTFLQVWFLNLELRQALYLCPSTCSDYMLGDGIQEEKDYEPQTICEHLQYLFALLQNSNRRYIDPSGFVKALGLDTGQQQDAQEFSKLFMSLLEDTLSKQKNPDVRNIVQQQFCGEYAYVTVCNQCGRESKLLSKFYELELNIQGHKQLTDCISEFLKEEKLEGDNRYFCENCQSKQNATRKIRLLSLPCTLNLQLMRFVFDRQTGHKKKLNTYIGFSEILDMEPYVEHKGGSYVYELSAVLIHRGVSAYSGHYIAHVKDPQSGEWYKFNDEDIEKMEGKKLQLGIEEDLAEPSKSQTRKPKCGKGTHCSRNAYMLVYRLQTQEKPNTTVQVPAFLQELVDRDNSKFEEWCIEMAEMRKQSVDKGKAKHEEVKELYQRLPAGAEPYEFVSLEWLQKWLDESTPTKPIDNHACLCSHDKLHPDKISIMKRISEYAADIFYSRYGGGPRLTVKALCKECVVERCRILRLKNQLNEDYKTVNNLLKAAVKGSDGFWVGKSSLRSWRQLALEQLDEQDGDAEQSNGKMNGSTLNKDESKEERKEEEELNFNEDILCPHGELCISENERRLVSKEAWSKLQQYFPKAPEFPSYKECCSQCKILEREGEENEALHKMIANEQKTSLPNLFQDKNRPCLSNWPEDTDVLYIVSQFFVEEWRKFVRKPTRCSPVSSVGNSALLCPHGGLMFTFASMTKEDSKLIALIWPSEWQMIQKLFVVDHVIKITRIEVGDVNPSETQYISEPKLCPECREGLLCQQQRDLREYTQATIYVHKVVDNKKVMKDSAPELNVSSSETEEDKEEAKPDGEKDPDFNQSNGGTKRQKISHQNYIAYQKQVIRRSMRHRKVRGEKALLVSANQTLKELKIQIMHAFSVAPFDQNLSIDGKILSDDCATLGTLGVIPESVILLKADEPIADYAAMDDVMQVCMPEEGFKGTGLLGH
How it was run: as §1

USP5 = target: T4, USP5 (UniProt P45974)
T4 sequence (whole entry): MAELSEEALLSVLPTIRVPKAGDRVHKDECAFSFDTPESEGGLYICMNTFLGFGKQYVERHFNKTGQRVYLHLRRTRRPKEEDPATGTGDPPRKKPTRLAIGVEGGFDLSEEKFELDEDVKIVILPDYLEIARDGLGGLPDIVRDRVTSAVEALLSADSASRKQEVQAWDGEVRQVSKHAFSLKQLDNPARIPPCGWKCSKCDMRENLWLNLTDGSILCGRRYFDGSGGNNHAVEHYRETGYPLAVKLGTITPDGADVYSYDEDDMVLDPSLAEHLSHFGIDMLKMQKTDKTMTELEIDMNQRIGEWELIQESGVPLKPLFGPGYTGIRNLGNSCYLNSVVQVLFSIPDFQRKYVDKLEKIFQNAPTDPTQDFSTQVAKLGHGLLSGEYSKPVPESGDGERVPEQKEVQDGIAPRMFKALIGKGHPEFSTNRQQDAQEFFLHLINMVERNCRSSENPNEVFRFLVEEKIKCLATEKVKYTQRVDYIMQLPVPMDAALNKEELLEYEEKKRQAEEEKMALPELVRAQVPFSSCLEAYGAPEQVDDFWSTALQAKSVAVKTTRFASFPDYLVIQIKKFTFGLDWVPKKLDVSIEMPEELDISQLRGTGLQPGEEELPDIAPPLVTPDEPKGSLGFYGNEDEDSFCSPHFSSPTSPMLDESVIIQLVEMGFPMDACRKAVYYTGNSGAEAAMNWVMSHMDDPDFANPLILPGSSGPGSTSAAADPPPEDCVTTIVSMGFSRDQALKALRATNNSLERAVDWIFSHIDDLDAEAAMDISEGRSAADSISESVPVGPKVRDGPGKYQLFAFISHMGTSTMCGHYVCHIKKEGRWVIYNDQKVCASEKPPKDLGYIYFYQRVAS
How it was run: as §1

USP54 = USP54 (UniProt Q70EL1)
How it was run: as §1

USP7 = USP7 (UniProt Q93009)
How it was run: as §1

USP8 = target: T5, USP8 (UniProt P40818)
T5 sequence (whole entry): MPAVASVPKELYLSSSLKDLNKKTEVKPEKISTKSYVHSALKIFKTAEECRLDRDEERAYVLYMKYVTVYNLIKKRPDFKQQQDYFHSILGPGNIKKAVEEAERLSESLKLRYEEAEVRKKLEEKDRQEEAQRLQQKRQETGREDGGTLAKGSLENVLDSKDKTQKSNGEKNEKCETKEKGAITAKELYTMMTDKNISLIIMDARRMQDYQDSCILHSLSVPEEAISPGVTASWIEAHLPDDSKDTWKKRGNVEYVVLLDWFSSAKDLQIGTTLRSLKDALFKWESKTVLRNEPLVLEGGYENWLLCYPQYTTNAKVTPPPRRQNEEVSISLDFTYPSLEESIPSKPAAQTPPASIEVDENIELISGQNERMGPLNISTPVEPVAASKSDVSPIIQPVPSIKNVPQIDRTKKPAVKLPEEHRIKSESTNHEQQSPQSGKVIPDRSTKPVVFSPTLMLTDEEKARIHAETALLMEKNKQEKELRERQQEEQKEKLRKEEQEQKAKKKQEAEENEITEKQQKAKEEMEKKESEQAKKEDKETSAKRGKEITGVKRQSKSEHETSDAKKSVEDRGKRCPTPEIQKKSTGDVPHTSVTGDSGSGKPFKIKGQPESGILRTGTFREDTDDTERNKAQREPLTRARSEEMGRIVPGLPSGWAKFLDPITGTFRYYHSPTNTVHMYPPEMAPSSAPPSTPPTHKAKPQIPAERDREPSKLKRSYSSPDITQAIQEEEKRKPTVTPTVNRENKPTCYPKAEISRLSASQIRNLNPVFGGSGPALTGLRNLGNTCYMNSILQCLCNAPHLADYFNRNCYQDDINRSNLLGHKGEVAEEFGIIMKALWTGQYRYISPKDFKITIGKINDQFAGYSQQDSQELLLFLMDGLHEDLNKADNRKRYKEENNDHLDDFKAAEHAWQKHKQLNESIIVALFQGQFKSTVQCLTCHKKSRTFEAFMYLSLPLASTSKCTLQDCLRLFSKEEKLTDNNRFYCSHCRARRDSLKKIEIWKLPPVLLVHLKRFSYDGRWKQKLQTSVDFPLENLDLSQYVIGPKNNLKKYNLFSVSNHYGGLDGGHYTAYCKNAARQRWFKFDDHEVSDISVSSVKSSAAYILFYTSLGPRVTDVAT
How it was run: as §1

USP9X = USP9X (UniProt Q93008)
How it was run: as §1

UniProt O00487 = target: UniProt O00487
How it was run: as §1

Measured: log2 ratio of Biotin-Ahx-Ub-VS probe labelling

Sequence of UniProt O00487 (O00487 whole entry): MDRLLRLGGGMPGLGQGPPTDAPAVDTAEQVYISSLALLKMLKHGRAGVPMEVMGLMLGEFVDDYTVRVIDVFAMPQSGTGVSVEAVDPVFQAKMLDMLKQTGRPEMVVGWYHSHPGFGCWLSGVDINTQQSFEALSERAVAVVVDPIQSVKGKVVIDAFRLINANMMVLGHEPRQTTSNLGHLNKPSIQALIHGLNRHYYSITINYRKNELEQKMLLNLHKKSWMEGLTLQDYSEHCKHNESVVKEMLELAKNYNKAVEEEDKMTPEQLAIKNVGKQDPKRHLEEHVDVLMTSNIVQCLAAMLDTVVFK
Sequence of USP9X (Q93008 whole entry): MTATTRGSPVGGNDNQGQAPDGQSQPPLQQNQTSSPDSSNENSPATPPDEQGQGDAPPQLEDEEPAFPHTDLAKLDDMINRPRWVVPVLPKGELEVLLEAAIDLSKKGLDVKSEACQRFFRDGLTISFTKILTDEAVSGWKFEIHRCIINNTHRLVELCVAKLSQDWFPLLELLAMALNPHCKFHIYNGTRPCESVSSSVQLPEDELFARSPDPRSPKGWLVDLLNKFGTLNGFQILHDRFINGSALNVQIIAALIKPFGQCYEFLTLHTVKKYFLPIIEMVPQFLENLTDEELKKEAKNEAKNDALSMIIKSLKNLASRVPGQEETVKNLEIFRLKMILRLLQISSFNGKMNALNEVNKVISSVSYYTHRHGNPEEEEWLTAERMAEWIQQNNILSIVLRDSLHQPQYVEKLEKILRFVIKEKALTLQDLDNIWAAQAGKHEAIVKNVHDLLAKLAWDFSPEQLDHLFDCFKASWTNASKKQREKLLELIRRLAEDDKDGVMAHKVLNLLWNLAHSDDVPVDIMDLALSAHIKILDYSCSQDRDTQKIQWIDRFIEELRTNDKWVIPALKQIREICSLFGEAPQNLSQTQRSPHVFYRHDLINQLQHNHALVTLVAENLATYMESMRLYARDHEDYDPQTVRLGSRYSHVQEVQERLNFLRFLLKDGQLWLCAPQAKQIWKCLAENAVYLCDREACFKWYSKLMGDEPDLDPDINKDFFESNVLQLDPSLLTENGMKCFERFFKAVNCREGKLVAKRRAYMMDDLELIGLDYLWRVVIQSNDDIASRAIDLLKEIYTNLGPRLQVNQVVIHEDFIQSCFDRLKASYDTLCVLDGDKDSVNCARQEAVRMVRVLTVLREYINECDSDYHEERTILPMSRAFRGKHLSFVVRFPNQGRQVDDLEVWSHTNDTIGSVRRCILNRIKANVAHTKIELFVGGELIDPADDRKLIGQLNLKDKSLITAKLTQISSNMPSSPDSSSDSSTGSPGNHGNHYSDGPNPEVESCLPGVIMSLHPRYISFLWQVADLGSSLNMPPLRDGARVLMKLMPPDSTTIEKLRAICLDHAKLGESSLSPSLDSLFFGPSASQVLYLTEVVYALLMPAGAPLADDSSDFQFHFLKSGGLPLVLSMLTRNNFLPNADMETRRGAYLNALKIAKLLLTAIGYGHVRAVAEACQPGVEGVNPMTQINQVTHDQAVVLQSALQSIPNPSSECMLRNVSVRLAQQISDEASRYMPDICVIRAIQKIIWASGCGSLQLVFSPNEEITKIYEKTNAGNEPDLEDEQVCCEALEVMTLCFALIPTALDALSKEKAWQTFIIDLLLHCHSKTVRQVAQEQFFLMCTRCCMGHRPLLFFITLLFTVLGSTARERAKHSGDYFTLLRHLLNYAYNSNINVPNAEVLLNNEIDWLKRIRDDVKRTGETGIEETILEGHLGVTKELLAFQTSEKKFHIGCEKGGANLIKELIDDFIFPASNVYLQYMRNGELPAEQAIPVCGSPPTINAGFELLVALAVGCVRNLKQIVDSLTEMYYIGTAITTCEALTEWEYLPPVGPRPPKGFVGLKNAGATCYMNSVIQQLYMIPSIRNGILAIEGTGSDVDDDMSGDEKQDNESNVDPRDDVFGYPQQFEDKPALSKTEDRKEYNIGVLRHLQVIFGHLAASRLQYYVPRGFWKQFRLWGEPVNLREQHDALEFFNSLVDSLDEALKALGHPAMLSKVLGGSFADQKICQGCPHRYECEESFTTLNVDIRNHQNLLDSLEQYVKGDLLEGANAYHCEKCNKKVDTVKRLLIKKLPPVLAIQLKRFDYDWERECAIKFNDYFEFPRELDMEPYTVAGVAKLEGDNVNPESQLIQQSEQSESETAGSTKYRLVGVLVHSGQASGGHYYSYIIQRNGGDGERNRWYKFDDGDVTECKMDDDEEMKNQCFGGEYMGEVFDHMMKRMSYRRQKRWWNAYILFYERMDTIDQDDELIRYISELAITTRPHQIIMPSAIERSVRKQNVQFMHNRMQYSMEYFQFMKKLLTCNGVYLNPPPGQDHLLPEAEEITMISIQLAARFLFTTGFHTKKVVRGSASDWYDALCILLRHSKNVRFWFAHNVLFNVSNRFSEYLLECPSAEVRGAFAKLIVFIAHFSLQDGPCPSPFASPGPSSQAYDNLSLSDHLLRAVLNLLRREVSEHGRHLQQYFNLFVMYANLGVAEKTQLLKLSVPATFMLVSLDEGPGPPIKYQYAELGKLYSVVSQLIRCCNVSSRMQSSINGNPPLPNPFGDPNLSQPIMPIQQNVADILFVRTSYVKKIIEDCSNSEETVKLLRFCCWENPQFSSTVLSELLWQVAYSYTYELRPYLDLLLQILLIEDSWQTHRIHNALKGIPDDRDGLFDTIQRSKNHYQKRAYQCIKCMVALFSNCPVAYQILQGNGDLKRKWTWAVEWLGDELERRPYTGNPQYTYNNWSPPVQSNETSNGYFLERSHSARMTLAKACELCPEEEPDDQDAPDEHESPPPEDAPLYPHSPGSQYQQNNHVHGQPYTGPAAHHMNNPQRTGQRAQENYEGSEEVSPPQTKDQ
Sequence of USP7 (Q93009 whole entry, looked up): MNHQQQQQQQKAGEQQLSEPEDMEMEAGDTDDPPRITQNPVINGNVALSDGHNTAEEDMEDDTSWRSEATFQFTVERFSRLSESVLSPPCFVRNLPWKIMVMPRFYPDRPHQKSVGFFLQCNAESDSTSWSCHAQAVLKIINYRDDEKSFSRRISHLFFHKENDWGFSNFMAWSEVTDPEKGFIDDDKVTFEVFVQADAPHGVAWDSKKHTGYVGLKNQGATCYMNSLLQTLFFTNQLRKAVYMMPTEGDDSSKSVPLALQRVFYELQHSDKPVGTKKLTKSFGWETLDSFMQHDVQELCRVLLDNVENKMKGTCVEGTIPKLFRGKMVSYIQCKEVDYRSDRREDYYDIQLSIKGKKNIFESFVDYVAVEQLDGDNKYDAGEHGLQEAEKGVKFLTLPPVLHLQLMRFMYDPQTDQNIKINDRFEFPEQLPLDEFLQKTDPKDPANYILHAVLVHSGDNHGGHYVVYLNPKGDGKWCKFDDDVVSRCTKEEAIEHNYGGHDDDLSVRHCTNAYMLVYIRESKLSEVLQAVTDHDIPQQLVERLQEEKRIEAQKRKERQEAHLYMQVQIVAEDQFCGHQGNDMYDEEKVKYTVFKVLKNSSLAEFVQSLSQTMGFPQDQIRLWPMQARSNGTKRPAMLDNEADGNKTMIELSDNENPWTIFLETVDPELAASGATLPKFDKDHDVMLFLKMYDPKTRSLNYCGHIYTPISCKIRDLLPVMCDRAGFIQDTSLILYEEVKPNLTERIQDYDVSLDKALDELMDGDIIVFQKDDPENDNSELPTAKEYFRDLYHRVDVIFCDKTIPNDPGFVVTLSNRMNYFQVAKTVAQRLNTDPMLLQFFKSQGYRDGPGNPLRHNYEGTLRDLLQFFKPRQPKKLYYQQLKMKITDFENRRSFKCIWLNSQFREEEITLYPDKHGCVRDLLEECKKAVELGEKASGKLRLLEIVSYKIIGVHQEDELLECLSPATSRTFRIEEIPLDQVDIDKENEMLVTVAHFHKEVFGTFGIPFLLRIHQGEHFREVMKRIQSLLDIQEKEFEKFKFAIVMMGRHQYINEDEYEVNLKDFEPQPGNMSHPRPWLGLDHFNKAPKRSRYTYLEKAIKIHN
Sequence of USP46 (P62068 whole entry): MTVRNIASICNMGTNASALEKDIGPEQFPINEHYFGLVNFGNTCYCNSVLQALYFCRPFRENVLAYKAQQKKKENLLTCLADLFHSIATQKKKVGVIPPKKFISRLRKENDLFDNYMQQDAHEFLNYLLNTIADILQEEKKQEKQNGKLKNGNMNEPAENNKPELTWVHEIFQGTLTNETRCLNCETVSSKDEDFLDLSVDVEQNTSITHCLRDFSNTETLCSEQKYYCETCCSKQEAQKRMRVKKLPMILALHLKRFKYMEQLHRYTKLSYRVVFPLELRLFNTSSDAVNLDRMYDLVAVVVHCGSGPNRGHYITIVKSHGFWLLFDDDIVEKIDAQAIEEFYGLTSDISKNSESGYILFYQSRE

O=C(CCl)Nc1ccc(N2CCCC2=O)cc1
inactive: USP42 -0.131 | USP46 0.132 | USP47 0.214 | USP48 -0.192 | USP5 -0.0866 | USP54 0.313 | USP7 -0.0242 | USP8 0.198 | USP9X 0.00968 | UniProt O00487 -0.0936
